High-throughput results as filed in PubChem.
This is a sample that favours compounds with a hit; in the whole collection about 0.64% have one here.
RECQ1 inh-1 – RECQ1 (human) helicase inhibition | P46063 | Potency, µM (doses to about 57.3 µM), for inactives: at the highest dose activity, negative = inhibition, most hits filed as inhibitors | AID 2549 | RECQ1 DNA unwinding, red fluorescence kinetic read | 240,000 compounds, 0.54% hits;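 note: plate controls were vehicle for no effect and no enzyme for full effect; nearly all actives have a fitted effect of over 30% in size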
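50 nM RECQ1T1 preincubated 15 min with compound in Tris pH 8.0 buffer with MgCl2, DTT, Tween-20 and 2.5 ug/ml poly(dI-dC); started with 200 nM TAMRA/BHQ-2 forked duplex and 2 mM ATP. Unwinding read as fluorescence (525/598 nm), two reads 2 h apart.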
TRb-SRC2 inh – TRbeta-SRC2 interaction inhibition. TRbeta-SRC2 peptide binding, fluorescence polarization; receptor liganded with 1 µM T3. 280,000 compounds, 0.065% hits. Potency, µM (highest dose often 106 µM), for the others: top-dose activity change, negative = inhibition, hits mostly inhibitors;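 note: plate controls were bound peptide for no effect and peptide without receptor for full effect; nearly all actives have a fitted effect of over 50% in size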
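A fluorescence polarization screen tested compounds at multiple concentrations against complex formation between 0.6 uM TRb ligand-binding domain and 20 nM Texas Red SRC2 peptide, with 1 uM T3 present; readout after 5 hr.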
BLM helicase inh – Bloom syndrome helicase (human) inhibition | P54132 | recombinant BLM DNA unwinding, fluorescence dequenching | Potency, µM (titrated, usually from 56.1 µM), without a hit: at the top dose activity change, negative = inhibition, usual class: inhibitors | 350,000 compounds, 0.2% hits | AID 2528;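 note: plate controls were vehicle for no effect and no enzyme for full effect; nearly all actives have a fitted effect of over 35% in size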
TR SRC2 fluor cs – alters Texas Red total fluorescence, flagging assay interference. Potency, µM (highest dose often 106 µM), inactives show at the highest dose fluorescence change, negative = quenching. TRb/SRC2 Texas Red total fluorescence interference. 280,000 compounds, 0.29% hits. AID 1479; active = well fitted curve in either direction with a large enough effect; inconclusive = small, poorly fitted or top-dose-only effect
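Flags fluorescent or light-absorbing compounds by total fluorescence, S + 2P, at 555 nm excitation and 632 nm emission. Mixture: 20 nM Texas Red SRC2 peptide, 0.6 uM human TRb LBD, 1 uM T3, 5% DMSO; compound exposure 5 h at ambient temperature.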
RECQ1 conf – confirmation of human RECQ1 helicase inhibitors; shares compounds with RECQ1 inh-1; 610 compounds, 28% hits; AID 2708; Potency, µM (top dose mostly 229 µM), inactives show top-dose activity change, negative = inhibition, actives largely listed as inhibitors; RECQ1 helicase DNA unwinding, fluorescence; note: nearly all actives have a fitted effect of over 45% in size
RECQ1 ADP FP – counter-screen for RECQ1 inhibitors: ADP displacement. shares compounds with RECQ1 inh-1. ADP fluorescence polarization displacement counterscreen. Potency, µM (highest dose often 228 µM), for the others: at the top dose activity change, negative = inhibition, actives largely listed as inhibitors. 530 compounds, 27% hits. AID 2711; note: nearly all actives have a fitted effect of over 45% in size
RECQ1 inh-2 – confirmation of human RECQ1 helicase inhibitors | shares compounds with RECQ1 inh-1 | recombinant RECQ1 DNA unwinding, red fluorescence | Potency, µM (top dose mostly 119 µM), for inactives: at the highest dose activity, negative = inhibition, usual class: inhibitors | 1,100 compounds, 15% hits | AID 504841; note: nearly all actives have a fitted effect of over 50% in size
* marks the source's active call; other numbers are inactive results; i = inactive; ? = inconclusive; nt = no result shown; [ ] = dose if it differs, or a comment. Unless noted, calls come from the whole dose curve; as a rule, active = well fitted curve in the direction sought with a large enough effect; inconclusive = small, poorly fitted or top-dose-only effect, or another doubt; inactive = no such curve, though single readings can be large; an effect the other way counts as inactive or inconclusive. Unless noted, % is set by controls: 0 for no effect and ±100 for the full control effect; potency is the fitted concentration of half-maximal effect.

SMILES	RECQ1 inh-1	TRb-SRC2 inh	BLM helicase inh	TR SRC2 fluor cs	RECQ1 inh-2	others
O=C(CSc1nc(-c2ccc(F)cc2)cs1)NC(=O)NCc1ccco1	35µM*	-10%	-12%	-2%	?
CCC(NC(=O)Nc1ccc(O)cc1)(C(F)(F)F)C(F)(F)F	?	?	-14%	-10%	-17%
Cc1ccc(-n2nc(-c3ccco3)cc2C(=O)O)c(C)c1	20µM*	3%	-16%	-1%	?
NC(=O)c1ccc(OCC(F)(F)C(F)(F)C(F)(F)C(F)(F)C(F)(F)C(F)F)cc1	i	-7%	-6%	-2%	nt
Cc1ccccc1C(=O)N(Cc1ccc(N(C)C)cc1)Cc1ccco1	nt	-5%	-4%	-5%	nt
Cc1ccc(OCC(=O)Nc2ccc(Cl)c(-c3nc4ncccc4o3)c2)cc1C	nt	-4%	-6%	-1%	nt
COc1cc(O)c2c(c1)oc(=O)c1c3cc(O)c(O)cc3oc21	2.5µM*	?	13µM*	35µM*[quencher]	2.2µM*	RECQ1 conf=14µM*;RECQ1 ADP FP=45µM*
COc1ccc(-n2c(O)c(/C=N/Nc3nc(C)cc(C)n3)c3ccccc3c2=O)cc1OC	-13%	9%	-25%	-4%	nt
CCCOc1ccc(/C=c2\sc3nc(-c4ccco4)nn3c2=O)cc1OCC	?	-14%	-1%	2%	nt
C=CCn1c(SCC(=O)NCC2CCCO2)nc2scc(-c3ccco3)c2c1=O (centres undefined)	?	-12%	-23%	-1%	?
CCN(CC)S(=O)(=O)c1ccc(C(=O)NCc2n[nH]c(=S)n2-c2ccc(Cl)c(Cl)c2)cc1	-2%	-4%	-20%	-3%	nt	RECQ1 conf=-7%;RECQ1 ADP FP=8%
Nc1ccc(-c2nc3ccc(N)cc3[nH]2)cc1	35µM*	6%	-26%	-6%	?
CCCCN1C(=O)/C(=C/C=C2\Oc3ccccc3N2CC)SC1=S	i	24%[53 µM]	-4%	18%[53 µM]	nt
O=C(Nc1cccc(C(F)(F)F)c1)c1cc2nc(-c3ccccc3)cc(C(F)(F)F)n2n1	nt	-11%	-1%	?	nt
CCOC(=O)COc1ccc([N+](=O)[O-])cc1-c1ccnc2cc(-c3ccc(C)cc3)nn12	nt	2%	-8%	-16%	nt
NC(=O)c1ccc(-n2nnnc2SCC(=O)c2ccc(O)c(O)c2)cc1	8.9µM*	?	-22%	50µM*[quencher]	?
CCOC(=O)c1ccc2nc(C)cc(Nc3ccc(OC(C)C)cc3)c2c1	nt	9%	4%	0%	nt
O=c1c2oc3ccccc3c2n(Cc2cccc(Cl)c2)c(=O)n1Cc1ccco1	nt	-6%	-5%	0%	nt
N=C1S/C(=C\c2ccco2)C(=O)N1c1nccs1	?	10%	-2%	-21%	-42%
Cc1c(-c2ccc(Cl)cc2)c(=O)oc2c(CN3CCN(CCO)CC3)c(O)ccc12	nt	-12%	4%	0%	nt
Cc1cc2nc3c(=O)[nH]c(=O)[nH]c3nc2c([N+](=O)[O-])c1N	?	5%	16µM*	-4%	45µM*
C=C(C)C(=O)OCCOCCOCCOC(=O)C(=C)C	nt	0%[201 µM]	nt	-1%[201 µM]	nt
CC(C)(C)C1CCC2(CC1)C(C#N)=C(SCC(=O)Nc1ccccc1)NC(=O)C2C#N (centres undefined)	13%	-14%	-18%	-2%	nt
CC1=Nc2cc(C(=O)O)ccc2Sc2ccc(Br)cc21	0.32µM*	6%	-6%	-1%	-8%	RECQ1 conf=100µM*;RECQ1 ADP FP=20%[91.9 µM]
Cc1cccc(NC(=O)Cn2c(=O)n(Cc3ccc4c(c3)OCO4)c(=O)c3ccccc32)c1	nt	8%	-3%	-16%	nt
COC(=O)c1cc2c(-c3ccccc3)cc3ccccn3c-2c1C(=O)OC	?	-9%	-17%	-4%	79µM*
CC(C)OC(=O)CC(=O)c1sc2nc3c(cc2c1N)CN(C)CC3	13µM*	-2%	-23%	?	-7%
